# Data from the supplement of paper PMC9262897, “Low-cost anti-mycobacterial drug discovery using engineered E. coli” (Nature Communications, 2022).
# Structures can show the parent of a compound that is named as a salt. ± gives the standard deviation of the averaged measurements.
# Experiments:
# Assay in all cases: growth (OD600 after 10 h); higher = more growth (less inhibition)
# [1] = system: E. coli TESEC Alr+ wild-type control; details: compound 0.1 mM; raw OD600 reference: median of DMSO wells 0.241, cell-free background 0.041
# Method: (§1)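 TESEC Mtb Alr E. coli, or the Alr+ wild-type control, in 384-well plates with Prestwick library compounds at 0.1 mM and 1% DMSO, across arabinose induction levels of 1E3 to 1E7 nM. Growth is read as OD600 after 10 h at 37 °C in triplicate biological replicates.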
# E. coli TESEC Mtb Alr [2] = details: compound 0.1 mM
# Method: as §1
# E. coli TESEC Mtb Asd = details: compound 0.1 mM
# Method: (§2)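 TESEC E. coli strains in which the native enzyme is deleted and replaced by arabinose-inducible Mtb Asd, DapB, CysH or TrpD, each grown in its selective medium. Strains were screened against the Prestwick library at 0.1 mM and 1% DMSO in 384-well format at low and high arabinose induction. Growth is read as OD600 after 10 h in triplicate.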
# E. coli TESEC Mtb DapB = details: compound 0.1 mM
# Method: as §2
# E. coli TESEC Mtb Alr [3] = details: compound 0.1 mM; remark: listed apart in the source
# Method: (§3)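 TESEC Mtb Alr E. coli (ΔaraC ΔtolC ΔentC Δalr ΔdadX, arabinose-inducible Mtb Alr) or the Alr+ wild-type control strain, grown in defined M9-fructose medium without D-alanine in 96-well plates with Prestwick library compounds at 0.1 mM and 1% DMSO. Low Alr induction is 0.1 µM arabinose and high induction is 10 mM arabinose.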
# [4] = system: E. coli TESEC Alr+ wild-type control; details: compound 0.1 mM; raw OD600 reference: median of DMSO wells 0.49, cell-free background 0.052
# Method: as §3
# [5] = arabinose 1000 nM, raw OD600 reference: median of DMSO wells 0.294, cell-free background 0.041
# [6] = arabinose 10000 nM, raw OD600 reference: median of DMSO wells 0.264, cell-free background 0.041
# [7] = arabinose 100000 nM, raw OD600 reference: median of DMSO wells 0.201, cell-free background 0.041
# [8] = arabinose 1000000 nM, raw OD600 reference: median of DMSO wells 0.193, cell-free background 0.041
# [9] = arabinose 10000000 nM, raw OD600 reference: median of DMSO wells 0.146, cell-free background 0.041
# [10] = arabinose induction (level): High, raw OD600 reference: median of DMSO wells 0.331, cell-free background 0.041
# [11] = arabinose induction (level): Low, raw OD600 reference: median of DMSO wells 0.417, cell-free background 0.041
# [12] = arabinose induction (level): High, raw OD600 reference: median of DMSO wells […], cell-free background 0.041
# [13] = arabinose induction (level): Low, raw OD600 reference: median of DMSO wells 0.227, cell-free background 0.041
# [14] = arabinose 100 nM, raw OD600 reference: median of DMSO wells 0.413, cell-free background 0.052
# [15] = arabinose 10000000 nM, raw OD600 reference: median of DMSO wells […], cell-free background 0.052
Compound,growth [1],growth (E. coli TESEC Mtb Alr [2]; [5]),growth (E. coli TESEC Mtb Alr [2]; [6]),growth (E. coli TESEC Mtb Alr [2]; [7]),growth (E. coli TESEC Mtb Alr [2]; [8]),growth (E. coli TESEC Mtb Alr [2]; [9]),growth (E. coli TESEC Mtb Asd; [10]),growth (E. coli TESEC Mtb Asd; [11]),growth (E. coli TESEC Mtb DapB; [12]),growth (E. coli TESEC Mtb DapB; [13]),growth (E. coli TESEC Mtb Alr [3]; [14]),growth (E. coli TESEC Mtb Alr [3]; [15]),growth [4]
C[C@]12CC[C@H](O)C[C@H]1CC[C@@H]1[C@@H]2CC[C@]2(C)[C@@H](C3=CC(=O)OC3)CC[C@]12O [Digitoxigenin],0.147 ± 0.0028,0.197 ± 0.0049,0.251 ± 0.0094,0.117 ± 0.0044,0.0923 ± 0.0033,0.126 ± 0.0021,0.154 ± 0.0042,0.289 ± 0.096,0.165 ± 0.0087,0.171 ± 0.003,0.41 ± 0.0093,0.227 ± 0.01,–
CCOC(=O)c1cncn1[C@H](C)c1ccccc1 [Etomidate],0.202 ± 0.0032,0.244 ± 0.0088,0.275 ± 0.013,0.214 ± 0.03,0.181 ± 0.01,0.14 ± 0.0078,0.43 ± 0.029,0.378 ± 0.076,0.225 ± 0.019,0.228 ± 0.013,0.41 ± 0.0073,0.341 ± 0.0035,–
"CC(=O)OCC1=C(C(=O)O)N2C(=O)[C@@H](N)[C@H]2SC1 [Cephalosporanic acid, 7-amino]",0.254 ± 0.0055,0.295 ± 0.011,0.269 ± 0.008,0.22 ± 0.023,0.205 ± 0.011,0.151 ± 0.0034,0.273 ± 0.018,0.402 ± 0.086,0.187 ± 0.014,0.215 ± 0.0044,0.408 ± 0.013,0.356 ± 0.011,0.649 ± 0.029
CN1C[C@H](C(=O)N[C@]2(C)O[C@@]3(O)[C@@H]4CCCN4C(=O)[C@H](Cc4ccccc4)N3C2=O)C[C@@H]2c3cccc4[nH]cc(c34)C[C@H]21 [Dihydroergotamine tartrate],0.0782 ± 0.0015,0.0712 ± 0.0052,0.0692 ± 0.001,0.0715 ± 0.0021,0.0579 ± 0.0025,0.082 ± 0.0022,0.116 ± 0.013,0.123 ± 0.0052,0.119 ± 0.018,0.161 ± 0.014,0.282 ± 0.043,0.0688 ± 0.0007,0.1077 ± 0.001
O=c1[nH]c2ccccc2n1CCCN1CCC(n2c(=O)[nH]c3cc(Cl)ccc32)CC1 [Domperidone],0.129 ± 0.0039,0.183 ± 0.0075,0.214 ± 0.015,0.149 ± 0.0082,0.09803 ± 0.00075,0.124 ± 0.0039,0.1177 ± 0.0011,0.176 ± 0.018,0.137 ± 0.005,0.152 ± 0.0037,0.41 ± 0.0087,0.246 ± 0.0035,–
COc1ccc(CN2CCNCC2)c(OC)c1OC [Trimetazidine dihydrochloride],0.228 ± 0.0052,0.3105 ± 0.0026,0.268 ± 0.0047,0.23 ± 0.024,0.172 ± 0.0071,0.162 ± 0.0046,0.301 ± 0.068,0.307 ± 0.11,0.197 ± 0.0097,0.242 ± 0.028,0.409 ± 0.014,0.33 ± 0.019,–
CCCC[N+]1(C)[C@@H]2CC(OC(=O)[C@H](CO)c3ccccc3)C[C@H]1[C@@H]1O[C@@H]12 (stereo not given in full) [Butylscopolammonium (n-) bromide],0.225 ± 0.0045,0.296 ± 0.012,0.2707 ± 0.0023,0.189 ± 0.01,0.185 ± 0.0011,0.132 ± 0.0029,0.372 ± 0.073,0.412 ± 0.034,0.216 ± 0.011,0.232 ± 0.015,0.405 ± 0.0075,0.338 ± 0.021,–
CCCC(C)C1(CC)C(=O)NC(=O)NC1=O (stereo not given) [Pentobarbital],0.233 ± 0.0093,0.279 ± 0.016,0.255 ± 0.013,0.233 ± 0.019,0.203 ± 0.011,0.143 ± 0.0092,0.451 ± 0.018,0.399 ± 0.087,0.2 ± 0.01,0.265 ± 0.014,0.4 ± 0.018,0.369 ± 0.0053,0.432 ± 0.011
CCC(=O)O[C@@](Cc1ccccc1)(c1ccccc1)[C@@H](C)CN(C)C [Levopropoxyphene napsylate],0.178 ± 0.0045,0.249 ± 0.005,0.283 ± 0.012,0.176 ± 0.014,0.1558 ± 0.001,0.15 ± 0.0048,0.169 ± 0.019,0.388 ± 0.047,0.175 ± 0.026,0.205 ± 0.011,0.4145 ± 0.0027,0.323 ± 0.013,–
c1ccc2c(c1)OCC(C1=NCCN1)O2 (stereo not given) [Idazoxan hydrochloride],0.23 ± 0.013,0.281 ± 0.02,0.27 ± 0.0069,0.188 ± 0.0024,0.192 ± 0.0045,0.141 ± 0.0099,0.373 ± 0.039,0.379 ± 0.019,0.183 ± 0.017,0.228 ± 0.021,0.401 ± 0.014,0.315 ± 0.0098,–
COc1cc([C@@H]2c3cc4c(cc3[C@H](O)[C@H]3COC(=O)[C@H]23)OCO4)cc(OC)c1OC [Podophyllotoxin],0.222 ± 0.0075,0.298 ± 0.016,0.271 ± 0.0092,0.168 ± 0.012,0.163 ± 0.0082,0.1495 ± 0.0008,0.443 ± 0.027,0.46 ± 0.053,0.212 ± 0.012,0.261 ± 0.027,0.403 ± 0.015,0.298 ± 0.0059,–
C[N+]1(C)CCOC(O)(c2ccc(-c3ccc(C4(O)C[N+](C)(C)CCO4)cc3)cc2)C1 (stereo not given) [Hemicholinium bromide],0.227 ± 0.013,0.298 ± 0.02,0.276 ± 0.0044,0.229 ± 0.025,0.1741 ± 0.00078,0.195 ± 0.0053,0.352 ± 0.026,0.281 ± 0.069,0.21 ± 0.012,0.217 ± 0.021,0.403 ± 0.0081,0.397 ± 0.015,–
CN(C)C(=O)Oc1cccc([N+](C)(C)C)c1 [Neostigmine bromide],0.256 ± 0.0033,0.316 ± 0.0053,0.273 ± 0.0057,0.225 ± 0.033,0.19 ± 0.0043,0.168 ± 0.0075,0.222 ± 0.028,0.331 ± 0.14,0.204 ± 0.0094,0.232 ± 0.064,0.404 ± 0.012,0.339 ± 0.011,–
CC[N+]1(C)CCCC(OC(=O)C(O)(c2ccccc2)c2ccccc2)C1 (stereo not given) [Pipenzolate bromide],0.217 ± 0.0052,0.284 ± 0.014,0.258 ± 0.012,0.169 ± 0.0056,0.186 ± 0.0047,0.133 ± 0.0034,0.299 ± 0.035,0.469 ± 0.025,0.234 ± 0.013,0.263 ± 0.058,0.409 ± 0.023,0.348 ± 0.025,–
C[C@]12CC[C@@H](O)C[C@H]1CC[C@@H]1[C@@H]2CC[C@]2(C)C(=O)CC[C@@H]12 [3-alpha-Hydroxy-5-beta-androstan-17-one],0.129 ± 0.0054,0.135 ± 0.0032,0.114 ± 0.0066,0.131 ± 0.015,0.0604 ± 0.00044,0.0824 ± 0.00098,0.118 ± 0.0061,0.171 ± 0.018,0.122 ± 0.0084,0.135 ± 0.013,0.354 ± 0.027,0.0844 ± 0.0097,–
O=c1[nH]oc2c1CCNC2 [THIP Hydrochloride],0.26 ± 0.0053,0.316 ± 0.0096,0.266 ± 0.0055,0.2 ± 0.019,0.194 ± 0.014,0.136 ± 0.0034,0.262 ± 0.035,0.433 ± 0.04,0.2018 ± 0.0015,0.238 ± 0.014,0.41 ± 0.013,0.349 ± 0.018,–
